Screens from PubChem.
Only some compounds are listed: those with a hit (about 3.4% of all), similar ones and a draw of the others.
GPR151 activ: activators of human GPR151, primary screen, cell-based, PathHunter beta-arrestin, luminescence. G-protein coupled receptor 151 (Homo sapiens), Q8TDV0. PathHunter beta-arrestin GPR151 cells. activation, % at 11.2 µM. actives 1% (n = 650,000); in the data active = activation above about 4.9%;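 also: 0% = median of compound wells and 100% = cells with positive control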
Target sequence (Q8TDV0 whole entry, looked up): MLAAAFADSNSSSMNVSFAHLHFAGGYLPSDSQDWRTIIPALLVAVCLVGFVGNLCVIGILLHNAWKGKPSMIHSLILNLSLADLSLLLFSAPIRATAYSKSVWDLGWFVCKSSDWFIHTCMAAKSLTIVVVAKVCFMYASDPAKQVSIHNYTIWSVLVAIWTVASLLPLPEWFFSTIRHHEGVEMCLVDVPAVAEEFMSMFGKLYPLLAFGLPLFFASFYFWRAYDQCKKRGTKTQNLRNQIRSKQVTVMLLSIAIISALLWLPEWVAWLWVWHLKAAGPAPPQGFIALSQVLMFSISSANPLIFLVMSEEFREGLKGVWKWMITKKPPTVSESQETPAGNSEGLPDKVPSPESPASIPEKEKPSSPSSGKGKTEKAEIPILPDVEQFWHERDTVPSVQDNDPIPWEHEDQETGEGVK
MITF inh: MITF inhibitors, primary screen, biochemical, AlphaScreen, human; AID 1259374, 2018; actives 0.91% (n = 650,000); AlphaScreen MITF homodimerization, bead proximity signal; inhibition, % at 2.6 µM; Microphthalmia-associated transcription factor (Homo sapiens), O75030; in the data active = inhibition above about 50%;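 also: 0% = vehicle wells with protein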
FBW7 act: FBW7 E3 ligase activators, primary screen, biochemical, AlphaScreen, human; actives 0.13% (n = 650,000); normalized activity (activation), % at 26.1 µM; F-box/WD repeat-containing protein 7 (Homo sapiens), Q969H0; AID 1259310, 2017; AlphaScreen FBW7–phospho-cyclin E peptide binding, activator screen; in the data active = normalized activity above about 1.9%;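 also: purified mutant Fbw7 with reduced substrate affinity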
TEAD-YAP inh: TEAD-YAP interaction inhibition, primary screen, TEAD-YAP interaction inhibitor project, luminescence, HEK-TIYL cells; TEAD-Gal4/YAP UAS-luciferase luminescence; inhibition, % at 9.12 µM; actives 1.4% (n = 640,000); in the data active = inhibition above about 32%;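 also: 0% = median of test compound wells and 100% = reference inhibitor wells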
* marks the source's active call; other numbers are inactive results; i = inactive.

SMILES	GPR151 activ	MITF inh	FBW7 act	TEAD-YAP inh
COc1ccc(C2NC(=S)NC(C)=C2C(=O)Nc2ccccc2C)cc1OC (stereo not drawn)	0	2	0	12
O=C(CSc1cc(N2CCOCC2)ncn1)c1cccs1	-7	1	0	73*
CC[C@@H](Cn1nc(-c2cccs2)ccc1=O)NC(=O)Cn1cnc2ccccc2c1=O	1	-89	0	13
Cc1cc2nc3c(=O)[nH]c(=O)[nH]c3nc2c([N+](=O)[O-])c1N	1	68*	-1	2
Cc1ccc(C(C)C)c(OCC(=O)N/N=C/c2ccc(O)c(O)c2)c1	1	0	0	47*
COc1cccc(NC(=O)c2ccc(C)cc2Cl)c1	-3	13	0	67*
COc1ccc(CN2CCCC(N(C)CCc3ccccc3)C2)cc1Cn1cncn1 (stereo not drawn)	0	4	0	5
CC(C)CS(=O)(=O)Nc1ccc2c(c1)N(C(=O)c1cccs1)CC2	0	6	0	-2
COc1ccc(-c2cccc(C(=O)NCc3ccc4c(c3)OCO4)c2)cc1	0	-3	0	1
CN1C(=O)/C(=C/c2ccc(C(=O)NCc3ccco3)cc2)Oc2ccccc21	0	0	0	-29
CC1=NOC(=O)/C1=C/c1ccc(-c2ccc(C(=O)O)cc2)o1	0	57*	0	7
Oc1ccc(CCNc2nc(Nc3ncccn3)nc3c2ncn3-c2ccccc2)cc1	-1	19	0	15
COc1ccc(NC(=O)c2cc3ccc(O)cc3oc2=Nc2ccc(C(=O)O)cc2)cc1	-4	6	0	36*
O=C(CCc1nnc(Cc2cccc(C(F)(F)F)c2)o1)NCCN1CCOC1=O	0	-8	0	-5
COc1ccc(CN(CCC(c2ccccc2)c2ccc3c(c2)OCO3)C(C)=O)cc1 (stereo not drawn)	-1	18	0	-9
CCc1c(C)sc(NC(=O)C2C3C=CC(C3)C2C(=O)O)c1C(=O)OC(C)C (stereo not drawn)	1	-4	0	64*
Nc1nc2ccccc2n1C(=O)c1ccc(F)cc1	-5	1	0	52*
O=C(Nc1ccc(F)cc1)c1cc(S(=O)(=O)NCc2ccccc2)ccc1F	-1	-1	0	5
COc1cccc(C2=NN3C(C2)c2cccc(OC)c2OC3c2ccc(SC)cc2)c1 (stereo not drawn)	-1	-5	0	47*
O=c1[nH]c(N/N=C/c2ccccc2O)nc2ccccc12	-3	78*	0	72*
CCOc1ccccc1-n1c(=S)sc2c(=O)n(-c3ccc(C)cc3)c(SCC(=O)NCc3ccco3)nc21	0	-12	0	2
Cc1ccc2oc(-c3ccc(Cl)c(N)c3)nc2c1	-10	7	0	68*
CC(=O)N(CC1CCCO1)C1(C(=O)NC2CCCCC2)CCCCC1 (stereo not drawn)	0	0	0	13
Cc1c(C(=O)O)ccc2c1N[C@@H](c1cccc(Cl)c1)[C@H]1CC=C[C@@H]21	0	76*	-1	0
COc1cccc(-n2cc(C(=O)Nc3nccs3)c3ccccc3c2=O)c1	1	-6	0	43*
SMILES	GPR151 activ	MITF inh	FBW7 act	TEAD-YAP inh
COc1ccc(CCNc2ncnc3sccc23)cc1	2	-11	0	49*
Cc1ccc(C)n1-c1cc(C(=O)O)ccc1Cl	-1	76*	-1	6
Cc1ccc(C(=O)/C=C/Nc2cccc(Cl)c2C)o1	0	10	0	-13
Cn1c(=O)cc(OCCCC(=O)Nc2ccc(Cl)cn2)c2ccccc21	0	5	0	43*
Cc1ccc(-c2cc(C(F)(F)F)n3nc(-c4ccc(C)cc4)cc3n2)cc1	-1	8	0	-7
CCOC(=O)C1=C(C)NC2=C(C(=O)CCC2)C1c1cc2c(cc1[N+](=O)[O-])OCO2 (stereo not drawn)	-1	8	0	23
CN(C)c1ccc(NC(=O)c2scc3c2OCCO3)cc1	-3	15	0	-52
CC[C@H](Cn1nnn(-c2ccccc2)c1=O)NC(=O)Cn1nc(C)c2ccccc2c1=O	0	9	0	1
O=C(C1CC1)N1CCc2cc(Br)cc(S(=O)(=O)Nc3ccccc3F)c21	-1	-7	0	45*
O=c1[nH]c2nc(-c3ccsc3)cnc2n1-c1ccccc1	0	-11	0	-14
O=C(Nc1ccc(Br)cc1)c1ccc(F)c(S(=O)(=O)NCC2CCCO2)c1 (stereo not drawn)	1	1	0	50*
COc1ccc(CCNC(=O)CN(c2cc(C)ccc2C)S(C)(=O)=O)cc1OC	0	7	0	1
O=C(O)c1ccc(-c2ccc(C(=O)O)c(C(=O)O)c2)cc1C(=O)O	1	i	0	0
CC(C)n1cnc2c(NCc3ccccc3)nc(-c3ccc(N4CCOCC4)nc3)nc21	-2	3	0	5
Cc1cc(NC(=O)c2ccco2)n(-c2nc3ccccc3[nH]2)n1	0	7	0	28
CC(=O)Nc1ccccc1OCC(=O)c1cc(C)n(CCc2ccc(F)cc2)c1C	2	14	0	61*
Cc1cccc(-c2nnc(NC(=O)c3ccccc3F)s2)c1	0	14	1.9*	-64
COc1ccc(N(C)C2=NS(=O)(=O)c3ccccc32)cc1	0	4	0	45*
CCOC(=O)c1ccc(Nc2ccc([N+](=O)[O-])c3nonc23)cc1	2	12	1.9*	2
Fc1cc(-c2nc(Nc3cccc(Cn4cncn4)c3)ncc2F)cc(N2CCOCC2)c1	1	2	0	88*
CC(C)n1cnc2c(NCc3nc4ccccc4[nH]3)nc(-c3ccc(N4CCOCC4)nc3)nc21	-1	-1	0	70*
CCn1c(Cc2ccccc2)nnc1SCC(=O)Nc1cc(C)on1	-1	4	0	4
COc1ccc(-c2cnc3ccc(NCc4ccccn4)nn23)cc1	-1	-8	1	45*
Cc1cnc(Nc2cccnc2)nc1NCc1ccccc1	4	3	0	33*
CCCC(=O)NC(c1ccccc1)c1ccc2cccnc2c1O (stereo not drawn)	-1	50	-2	85*
SMILES	GPR151 activ	MITF inh	FBW7 act	TEAD-YAP inh
Cc1cn2c3c(=O)n(CCc4ccccc4)c(=O)n(C)c3nc2n1-c1ccc(F)cc1	3	14	0	5
Cc1c(Cl)cccc1S(=O)(=O)N1CCC(n2nnc3ccccc32)CC1	0	14	0	0
CC(=O)c1ccc(N=Nc2c(C)[nH][nH]c2=O)cc1	-6	0	0	-21
O=[N+]([O-])c1ccc(Sc2nnnn2-c2ccccc2)c2ccncc12	-1	4	0	50*
O=C1CC(C(=O)Nc2ccc(-c3cn[nH]c3)cc2)Cc2ccccc21 (stereo not drawn)	0	-8	0	34*
NC(=O)CSc1ncnc2nc[nH]c12	0	4	0	-3
CC(C)C12CN3CC(C(C)C)(CN(C1)C3c1ccc(F)cc1)C2=O (stereo not drawn)	0	2	0	-3
COc1ccc(CC(=O)N2CCN(c3cccc(C)c3C)CC2)cc1	1	18	0	16
